In PubChem BioAssay (NCATS) one finds outcome and Potency data, which are given here for 33 compounds.

Inconclusive results are not listed. A call without a number means that no potency is given here. Calls of active or inactive are those of the source. Calls come from the whole dose curve; as a rule, active = well fitted curve in the direction sought with a large enough effect; inconclusive = small, poorly fitted or top-dose-only effect, or another doubt; inactive = no such curve, though single readings can be large; an effect the other way counts as inactive or inconclusive.

The first assay in a line: qHTS for inhibitors of adenylyl cyclases using a fission yeast platform: a pilot screen against the NCATS LOPAC library (AID 1347410). As to conditions: S. pombe CHP2027, fbp1-GFP fluorescence, 18 h; series mostly up to 57.5 µM. The gist of the method:
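S. pombe CHP2027 (AC9-GNAS-PDE4D2) carrying PKA-repressed fbp1-GFP, incubated 18 h at 30C in EMM with LOPAC compounds at up to 57 uM. GFP gain-of-signal read by laser scanning cytometry; DMSO negative control.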
Background: Quantitative high-throughput screening tests each substance at several concentrations.
Regarding `CN1C2CCC1CC(OC(=O)c1cc(Cl)cc(Cl)c1)C2` (stereo not given), the compound was classed as inactive.
Regarding `CCCCc1ccc(C(=O)O)nc1`, the compound was called inactive.
Still for that read-out and setting: as for `CCCN1CCC[C@H](c2cccc(O)c2)C1`, the entry is “inactive”; as for `CNCCc1c[nH]c2ccc(O)cc12`, “inactive”.
With `CC(=O)NCCc1c[nH]c2ccccc12`, the call was inactive.
For `COc1cc(C(O)CN)ccc1O` (stereo not given), the compound was classed as inactive.
As for `NC1CCc2cc(O)c(O)cc2C1` (stereo not given), the outcome was inactive.
As to `S=C(NC1CCCCC1)N1CCC(c2cnc[nH]2)CC1`, the compound was classed as inactive.
On the same count and under the same terms, as for `NC(CCP(=O)(O)O)C(=O)O` (stereo not given), the entry is “inactive”; as for `NC(=O)CN1CC(O)CC1=O` (stereo not given), “inactive”.
As to `CCCN(CCC)C1CCc2ccc(O)cc2C1` (stereo not given), the result was inactive.
For `COC(=O)[C@@H](N)CCCN=C(N)N[N+](=O)[O-]`, the compound was classed as inactive.

A short description of a further assay: qHTS to identify inhibitors of the type 1 interferon - major histocompatibility complex class I in skeletal muscle: primary screen against the NCATS Mechanism Interrogation Plate v5.0 (MIPE) Libary (AID 1347411). Note: nearly all actives have a fitted effect of over 65% in size. Note: potency is the fitted concentration of half-maximal effect. The conditions noted are these: iHSKM cells + IFN-b, HiBiT-tagged MHC-I luminescence, 24 h; series mostly up to 45.8 µM. The method, boiled down:
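HLA-B HiBit myoblasts, dexamethasone-free medium + 4 ng/ml IFN-b, 24 h compound, 11-pt 1:3 from 46 uM final. Readout: Nano-Glo HiBiT lytic luminescence after 10 min lysis, RT.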
`O=C(N[C@H]1CN2CCC1CC2)c1ccc(Cl)cc1`: the Potency result was “inactive”.
Still for that read-out and setting: as for `CCCN1CCO[C@@H]2c3cc(O)ccc3OC[C@H]21`, the entry is “inactive”.
For the compound `CC[C@@H](C(N)=O)N1CCCC1=O`, the Potency result is “inactive”.
With `COC(=O)[C@@H](N)CCCN=C(N)N[N+](=O)[O-]`, the Potency result was “inactive”.
As for `CC[C@@]1(O)C(=O)OCc2c1cc1n(c2=O)Cc2cc3ccccc3nc2-1`, the Potency was 2080 nM (active).

The nature of a further assay: Validation qHTS assay for inhibitors of Activation Induced Cytidine Deaminase (AID): UDG Counterscreen signal (AID 1347427). The conditions noted are these: biochemical UDG counterscreen, fluorescence signal; series mostly up to 115 µM. The gist of the method:
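Fluorescence at 560 nm excitation, 665 nm emission reports UDG signal after 250 mM NaOH (2x) addition and 30 min. Enzymes (AID 1 uM, UDG 2 U/mL, at 4/3x) preincubated 10 min with compound, then 4 h with 4x 250 nM DJC20/DJC23 substrate at room temperature.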
As to `CN1C2CCC1CC(OC(=O)c1cc(Cl)cc(Cl)c1)C2` (stereo not given), the call was inactive.
With `CCCCc1ccc(C(=O)O)nc1`, the compound was classed as inactive.
Turning to `NC1CC1c1ccccc1` (stereo not given), the result was inactive.
Regarding `O=C(O)CC[N+](=O)[O-]`, the compound was called inactive.
Regarding `CCCN1CCC[C@H](c2cccc(O)c2)C1`, the compound was classed as inactive.
As for `O=C(N[C@H]1CN2CCC1CC2)c1ccc(Cl)cc1`, the compound was classed as inactive.
`CNCCc1c[nH]c2ccc(O)cc12`: the outcome was inactive.
On to `CC(C)Oc1cccnc1N(C)C1CCN(Cc2ccccc2)CC1`, for which the compound was classed as inactive.
As to `CC(=O)NCCc1c[nH]c2ccccc12`, the call was inactive.
Turning to `COc1cc(C(O)CN)ccc1O` (stereo not given), the compound was classed as inactive.
Take `O=C(O)[C@@H]1CCN1`: the compound was called inactive.
Consider `CCCN1CCO[C@@H]2c3cc(O)ccc3OC[C@H]21`, for which the call was inactive.
Same read-out and setting: as for `NCCc1c[nH]c2ccc(O)cc12`, the entry is “inactive”; as for `O=C1CCCN1CC#CCN1CCCC1`, “inactive”; as for `NC1CCc2cc(O)c(O)cc2C1` (stereo not given), “inactive”.
Consider `O=C(O)Cc1cnc[nH]1`, for which the outcome was inactive.
For the compound `S=C(NC1CCCCC1)N1CCC(c2cnc[nH]2)CC1`, the compound was classed as inactive.
On to `NCCc1c[nH]c2ccccc12`, for which the outcome was inactive.
As to `NC(CCP(=O)(O)O)C(=O)O` (stereo not given), the compound was classed as inactive.
For `C[C@]12CCC3C(CC[C@H]4C[C@H](O)CC[C@]34C)C1CC[C@@H]2C(=O)CO` (stereo not given in full), the outcome was inactive.
With `CC[C@@H](C(N)=O)N1CCCC1=O`, the outcome was inactive.
Consider `C=CCN1CC[C@]23CCCCC2[C@H]1Cc1ccc(O)cc13` (stereo not given in full), for which the call was inactive.
Take `c1ccc2sc(C3(N4CCCCC4)CCCCC3)cc2c1`: the result was inactive.
Take `C[C@@H](N)Cc1cnc[nH]1`: the call was inactive.
`NC(=O)CN1CC(O)CC1=O` (stereo not given): the outcome was inactive.
`Oc1ccc2c3c1O[C@H]1c4[nH]c5c(c4C[C@@]4(O)[C@@H](C2)N(CC2CC2)CC[C@]314)C[C@@]1(O)[C@H]2Cc3ccc(O)c4c3[C@@]1(CCN2CC1CC1)[C@H]5O4`: the compound was classed as inactive.
On to `CCCN(CCC)C1CCc2ccc(O)cc2C1` (stereo not given), for which the compound was called inactive.
Turning to `NC(CP(=O)(O)O)C(=O)O` (stereo not given), the compound was classed as inactive.
Regarding `COC(=O)[C@@H](N)CCCN=C(N)N[N+](=O)[O-]`, the result was inactive.
In the case of `C#CCOC(=O)C1=CCCN(C)C1`, the compound was classed as inactive.
With `CNCCc1ccc(O)c(O)c1`, the result was inactive.
On to `NC(N)=NOCCC(N)C(=O)O` (stereo not given), for which the call was inactive.
Take `CC[C@@]1(O)C(=O)OCc2c1cc1n(c2=O)Cc2cc3ccccc3nc2-1`: the compound was classed as inactive.
